From article PMC10726135, “HNF4α isoforms regulate the circadian balance between carbohydrate and lipid metabolism in the liver”
Over roughly 18,000 sequences, “log2 normalized intensity” has its median near 0.39; the highest 2% begin near 6.6. Many of the other results were omitted from the sample, so the highest values are more common in it than they were.

Each sequence was assayed against T1, HNF4alpha2 (COS-7 nuclear extract) (Homo sapiens, UniProt P41235 1-474) (assay: protein-binding microarray; COS-7 nuclear extract on double-stranded Agilent 4x180k PBM; binding buffer, salt, pH and temperature not given in the material; high values mean tight binding). Conditions: chain copies: 2; label: 3' end of strand 1 on the slide; dsDNA, one strand shown.
T1 sequence: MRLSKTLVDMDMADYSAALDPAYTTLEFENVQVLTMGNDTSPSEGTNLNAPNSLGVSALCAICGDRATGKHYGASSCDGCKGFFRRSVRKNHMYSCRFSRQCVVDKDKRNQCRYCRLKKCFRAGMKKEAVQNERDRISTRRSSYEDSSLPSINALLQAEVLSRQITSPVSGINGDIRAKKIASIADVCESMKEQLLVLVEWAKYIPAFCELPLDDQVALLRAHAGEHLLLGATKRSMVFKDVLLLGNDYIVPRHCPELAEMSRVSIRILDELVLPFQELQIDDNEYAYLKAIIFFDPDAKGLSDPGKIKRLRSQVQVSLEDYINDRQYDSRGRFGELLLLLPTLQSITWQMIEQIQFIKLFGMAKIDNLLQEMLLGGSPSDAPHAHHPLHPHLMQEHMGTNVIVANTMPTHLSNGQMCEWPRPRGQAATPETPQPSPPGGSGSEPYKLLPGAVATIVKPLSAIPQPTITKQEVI
Outline: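 Double-stranded oligonucleotides of ~60 nt, representing ~44,000 test sequences in quadruplicate, made up a custom Agilent SurePrint G3 4x180k array. Nuclear extracts from COS-7 cells transiently transfected by CaPO4 with a human HNF4α isoform expression vector were applied, and bound HNF4α was imaged at 2-µm resolution on an Agilent G2565CA scanner. Binding signal refers to the background-corrected, normalized gProcessedSignal output of Agilent software.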

Sequence	binding signal [log2 normalized intensity]
AGATAGTGACGGAGGTGACCTTTGGTTGTCGCCTAGGGAGATTAGAGTATCGGTCGA	5.52
ACTTTGGGGAAATGACCTTTGTCCAGCTGTGCCTAGGGAGATTAGAGTATCGGTCGA	6.74
AAGGTGTATGTGGACTTTCAACTGCAGGGGGCCTAGGGAGATTAGAGTATCGGTCGA	3.47
GCCTGCCCCTCTGACCTCTCCTCCTACCTTGCCTAGGGAGATTAGAGTATCGGTCGA	3.24
AAGTCCAGTCTTATCTGAGACTCAAGGCAAGCCTAGGGAGATTAGAGTATCGGTCGA	-0.968
CTTTGTAGCACTTTGGACCTCCACTTTGGAGCCTAGGGAGATTAGAGTATCGGTCGA	3.1
ATCTGGTGGTGGTTCTTGTTTCATTGCACAGCCTAGGGAGATTAGAGTATCGGTCGA	1.84
CATGTGGGTCCAAAGAACATTGCATTCCTTGCCTAGGGAGATTAGAGTATCGGTCGA	1.55
GCTGGTTGCCCCTTTGACCCTCGGGCCTCCGCCTAGGGAGATTAGAGTATCGGTCGA	5.62
CACAGCTCGACCTTTGACCTTCGGCTTCCCGCCTAGGGAGATTAGAGTATCGGTCGA	8.84
CTGCCAAATATTGGGCAATGCTAGGTCTTTGCCTAGGGAGATTAGAGTATCGGTCGA	-0.788
TGCAGTATGCCCCCCCACCCCACACACACAGCCTAGGGAGATTAGAGTATCGGTCGA	6.7
CTTGTCCTTGACCCTTCCTCCCATTTGCTGGCCTAGGGAGATTAGAGTATCGGTCGA	2.29
CACATTCCTAGACCTTTGACCTTTATACCTGCCTAGGGAGATTAGAGTATCGGTCGA	7.82
CTGGACTTTGGCTGCAAAATTTGAACAAAAGCCTAGGGAGATTAGAGTATCGGTCGA	1.55
CTGATTTAGCTATTTGACCTTCGGCCTCAAGCCTAGGGAGATTAGAGTATCGGTCGA	8.16
CTATCTGCCTGCAGGAGAGAGCAAAGTCCAGCCTAGGGAGATTAGAGTATCGGTCGA	7.16
AGGTACTAAGAGATTTGAATATGTACATGGGCCTAGGGAGATTAGAGTATCGGTCGA	1.38
TCTCTCCCTCCTCCTTTTTTTCCCCTCCCTGCCTAGGGAGATTAGAGTATCGGTCGA	4.61
AAGGCTGTCACACTGGCCTTTGCCCTCGCTGCCTAGGGAGATTAGAGTATCGGTCGA	4.98
CAACTTTCTCCTCCAGGACCTTGCCCTTTAGCCTAGGGAGATTAGAGTATCGGTCGA	4.23
ACCGACCTTTGGTTCCTGAACTCAAACCCCGCCTAGGGAGATTAGAGTATCGGTCGA	2.57

Sequence	binding signal [log2 normalized intensity]
GCCCTTTGCCCTTTGCCCAACCCTCTCCCAGCCTAGGGAGATTAGAGTATCGGTCGA	5.55
GAGTTGGGGACAAAGTTCAAGGTCCAGCCTGCCTAGGGAGATTAGAGTATCGGTCGA	5.28
AGGAATTCTGATCTTTGACCTCTCCAGGGTGCCTAGGGAGATTAGAGTATCGGTCGA	5.99
TTTGAAGCAAAGCCTTTGAGCAGATGGAAGGCCTAGGGAGATTAGAGTATCGGTCGA	0.0298
TTAAAGGGCAGAAGAAGGGATTTAGATTAGGCCTAGGGAGATTAGAGTATCGGTCGA	-0.58
CCCCCAGTGGAATGTGCCCTTTGACCTCTCGCCTAGGGAGATTAGAGTATCGGTCGA	9.72
TCAGCCCACAGGTCAATCCAGGTTGCTGCCGCCTAGGGAGATTAGAGTATCGGTCGA	-0.646
CTATTAGGTCTTTGAAGTTGTCTTATCACCGCCTAGGGAGATTAGAGTATCGGTCGA	1.34
ATTGGCCCTTTGACCTTTAATCAAGGGCTGGCCTAGGGAGATTAGAGTATCGGTCGA	5.08
GTCAAACCTTTGACCCTTTATAATCCCCTAGCCTAGGGAGATTAGAGTATCGGTCGA	4.25
TCTTAACATCAGAAGTTGGACTTTGTACATGCCTAGGGAGATTAGAGTATCGGTCGA	9.62
TCCCTTTAGTGGAGTATAGGAACATGAACTGCCTAGGGAGATTAGAGTATCGGTCGA	1.96
TCTACCTGACCTCCCAAAATTCTTCACATAGCCTAGGGAGATTAGAGTATCGGTCGA	-0.0778
CTCTTCAGAATGGCCTGCCCATCCCCCCAAGCCTAGGGAGATTAGAGTATCGGTCGA	5.18
CCTTTGAGGAGGCCTTTCCTGACCCCTCCTGCCTAGGGAGATTAGAGTATCGGTCGA	4.34
CGACCTTTGCTCCCGACTCTGAGGCTCCATGCCTAGGGAGATTAGAGTATCGGTCGA	4.94
TCGAATGGTATGCTAGAGTACTTGGACTTTGCCTAGGGAGATTAGAGTATCGGTCGA	6.9
TAGCACTTTGGACCTCCACTTTGGAGGGGGGCCTAGGGAGATTAGAGTATCGGTCGA	1.7
AGGCCCCAGCCACGCCCTCTAACCCAGGTTGCCTAGGGAGATTAGAGTATCGGTCGA	3.08
GCTGACCTTTGGTCTAAACCTACTTAGATCGCCTAGGGAGATTAGAGTATCGGTCGA	4.25
GTCTTGAGCGCAAATGATCAAAGGTCGGTTGCCTAGGGAGATTAGAGTATCGGTCGA	5.6
GTGAACTTTGCCCTCTCTTTCTGGAACCTAGCCTAGGGAGATTAGAGTATCGGTCGA	5.08

Sequence	binding signal [log2 normalized intensity]
CTAGGCAATCCCATGACCTTTGTACTAATGGCCTAGGGAGATTAGAGTATCGGTCGA	7.57
AAAAGTGACCTTTGCTCCAGTTCCCAATAAGCCTAGGGAGATTAGAGTATCGGTCGA	5.9
TTTGCCAAAGCATAGCAAGAGTGACCTTTGGCCTAGGGAGATTAGAGTATCGGTCGA	6.6
AAGCACATACTTCTTCCTGTTTGACCTTCGGCCTAGGGAGATTAGAGTATCGGTCGA	5.02
CCCATCCGCAGTGGGAGAGCAAGGGTCAAGGCCTAGGGAGATTAGAGTATCGGTCGA	3.57
TGGGCTCGGCGCTCCGCTTACTCGGCCTGGGCCTAGGGAGATTAGAGTATCGGTCGA	-0.994
ACAGCACTGACCTTTGAGAGTCAACACTGAGCCTAGGGAGATTAGAGTATCGGTCGA	2.58
TCTAAGACCCATCCCTCAGGGTCCATATCCGCCTAGGGAGATTAGAGTATCGGTCGA	2.84
GCATGGCTCAGTCCAAGTCCAAAGGTCTGAGCCTAGGGAGATTAGAGTATCGGTCGA	5.39
CCTGAGGTGTGAGAGGGCAAAGGTCACAGCGCCTAGGGAGATTAGAGTATCGGTCGA	8.02
CCTTTGCACCAGAGATAATATGCTTACTTAGCCTAGGGAGATTAGAGTATCGGTCGA	0.0286
AAAGGTCATATCCAAAATATTTGCAGTGAGGCCTAGGGAGATTAGAGTATCGGTCGA	1.79
TAGGTATGCCCCATGGTAAGAACTACAGTTGCCTAGGGAGATTAGAGTATCGGTCGA	0.881
CTTCAAAGGAGTGGAGGAAGGAAGAAGTGTGCCTAGGGAGATTAGAGTATCGGTCGA	0.537
TGGCCTGGGAACTTAGCGATTTGGAACCCAGCCTAGGGAGATTAGAGTATCGGTCGA	0.829
AAGCATTTGGAGATTGCCACCTTGGTGAGAGCCTAGGGAGATTAGAGTATCGGTCGA	0.715
TAAAACTGCAGATTGACTCAGGCATTCTGAGCCTAGGGAGATTAGAGTATCGGTCGA	-0.529
AATGGGCAAAGGTCACAAGAGGTGCTGTGTGCCTAGGGAGATTAGAGTATCGGTCGA	4.69
CTTTCATACGTTTAACAGTTCCTCCTGGAAGCCTAGGGAGATTAGAGTATCGGTCGA	1.18
TATTCCCAGGTTCCAAAGGTCACCCGTATTGCCTAGGGAGATTAGAGTATCGGTCGA	6.51
GTGACCTTTGACCTCTGGCCTTTGCAGTTAGCCTAGGGAGATTAGAGTATCGGTCGA	8.21
GCTCCCTCCCCTCCTCCCTTGCTCACCCCAGCCTAGGGAGATTAGAGTATCGGTCGA	5.91

Sequence	binding signal [log2 normalized intensity]
GTACCTTGACCTTCTCTGTTAACCCTTTGCGCCTAGGGAGATTAGAGTATCGGTCGA	3.76
CTGGCTTTCATTCCACTGACTTGCAACCTTGCCTAGGGAGATTAGAGTATCGGTCGA	0.803
CTCCTCCCTCAGGGATCTTTGCACTTGATGGCCTAGGGAGATTAGAGTATCGGTCGA	1.32
TGGGCACTGTCCTAGGTGCTGAAGATGCAAGCCTAGGGAGATTAGAGTATCGGTCGA	-0.724
TAACTATGGTCACGCGGCCAAAATGTTCAGGCCTAGGGAGATTAGAGTATCGGTCGA	0.22
AATTTTCTCTGTATACTTGTCTTATCAGCAGCCTAGGGAGATTAGAGTATCGGTCGA	0.598
GAGGTTCCTGGAACTCTGACCTTTGCCCCCGCCTAGGGAGATTAGAGTATCGGTCGA	10.5
AAGGTTGGTCTTAGGACCACATGAGTAAACGCCTAGGGAGATTAGAGTATCGGTCGA	-0.756
AACTTTGCAGCAGATAATTACCTGGACTCTGCCTAGGGAGATTAGAGTATCGGTCGA	3.6
AAGCTCTGGAGTCCAAAGGTCAGCAAGCCTGCCTAGGGAGATTAGAGTATCGGTCGA	7.73
AGGGACTTTGATCTTCTTACCCCTTTGCTGGCCTAGGGAGATTAGAGTATCGGTCGA	2.86
GCTTCTCTTGGACCTCAATGTGCTCATCCAGCCTAGGGAGATTAGAGTATCGGTCGA	0.722
GAGAGTTCCCTTGGAATGCCAGATGACCTTGCCTAGGGAGATTAGAGTATCGGTCGA	4.14
CTCTCGTCACCTCCACCCACCCGTGCATCAGCCTAGGGAGATTAGAGTATCGGTCGA	4.68
GTCAAAACTTTGTTTGAGTTCCAAAGTCCAGCCTAGGGAGATTAGAGTATCGGTCGA	6.99
TGTCTCCAGAAATCAACCTTTGATCGTTTGGCCTAGGGAGATTAGAGTATCGGTCGA	5.83
ACACAGGACTTGATCCAGGGCAAAGGTCATGCCTAGGGAGATTAGAGTATCGGTCGA	7.38
GGTGAGTCTTTGCCCCTGGACTTTGAATTTGCCTAGGGAGATTAGAGTATCGGTCGA	4.94
TTGCCCTTCTTGGATGCCCTTCCCTAACCCGCCTAGGGAGATTAGAGTATCGGTCGA	2.66
GGTGGACTTTGGCCGTGAAGCCGTCCTGTCGCCTAGGGAGATTAGAGTATCGGTCGA	5.03
